How the values were obtained:
Assay in all cases: DAPPL (digital affinity profiling via proximity ligation, sequencing); 10 mM Tris-HCl pH 7.5, 50 mM NaCl, 1 mM DTT, 4% glycerol, room temperature, 30 min; GST-TFs on glutathione beads, 16-mer random dsDNA library, 0.1% formaldehyde crosslink after washing; high values mean tight binding
Details in all cases: protein: recombinant; tags: N-terminal GST; dsDNA, one strand shown
FLI1 = biological target: T1, FLI1 (Homo sapiens, UniProt Q01543 1-452)
T1 sequence: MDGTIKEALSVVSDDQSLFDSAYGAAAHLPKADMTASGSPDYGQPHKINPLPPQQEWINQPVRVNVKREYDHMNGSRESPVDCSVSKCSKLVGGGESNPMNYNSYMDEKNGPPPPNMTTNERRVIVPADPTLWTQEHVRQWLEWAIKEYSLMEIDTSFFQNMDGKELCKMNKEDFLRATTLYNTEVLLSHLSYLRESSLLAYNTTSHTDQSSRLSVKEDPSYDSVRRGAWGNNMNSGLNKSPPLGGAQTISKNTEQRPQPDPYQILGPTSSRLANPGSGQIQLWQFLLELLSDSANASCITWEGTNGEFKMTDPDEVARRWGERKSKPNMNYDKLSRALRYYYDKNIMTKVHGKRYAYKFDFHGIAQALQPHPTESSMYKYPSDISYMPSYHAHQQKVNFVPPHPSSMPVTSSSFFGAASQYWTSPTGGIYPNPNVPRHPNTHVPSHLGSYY
How it was run: (§1)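 Sequencing on an Illumina NextSeq500 followed washing, crosslinking with 0.1% formaldehyde, proximity ligation (BsaI/T4 ligase, 1 h, 37 °C) and PCR amplification of pools that had been incubated for 30 min at room temperature with 200 nmole of a random double-stranded 16-mer DNA library in Tris/NaCl/DTT/glycerol buffer. Each pool held DNA-barcoded human transcription factors, expressed in yeast as GST fusions and captured on glutathione beads, plus a tag-only sample. Binding signal is a hexamer's read frequency for a factor divided by its frequency in the tag-only sample.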

ELK1 = biological target: T2, ELK1 (Homo sapiens, UniProt P19419 1-428)
T2 sequence: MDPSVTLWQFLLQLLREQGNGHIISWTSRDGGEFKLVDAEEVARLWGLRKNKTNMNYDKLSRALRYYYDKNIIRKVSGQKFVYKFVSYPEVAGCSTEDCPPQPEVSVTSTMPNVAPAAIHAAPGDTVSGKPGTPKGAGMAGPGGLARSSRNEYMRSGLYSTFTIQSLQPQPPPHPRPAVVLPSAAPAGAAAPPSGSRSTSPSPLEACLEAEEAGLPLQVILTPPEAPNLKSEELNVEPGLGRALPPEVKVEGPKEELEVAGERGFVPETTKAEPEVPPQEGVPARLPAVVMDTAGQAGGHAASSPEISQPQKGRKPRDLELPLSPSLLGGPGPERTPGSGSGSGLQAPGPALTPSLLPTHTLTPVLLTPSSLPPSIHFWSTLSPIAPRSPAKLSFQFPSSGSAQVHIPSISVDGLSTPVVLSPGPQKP
How it was run: as §1

GABPA = biological target: T3, GABPA (Homo sapiens, UniProt Q06546 1-454)
T3 sequence: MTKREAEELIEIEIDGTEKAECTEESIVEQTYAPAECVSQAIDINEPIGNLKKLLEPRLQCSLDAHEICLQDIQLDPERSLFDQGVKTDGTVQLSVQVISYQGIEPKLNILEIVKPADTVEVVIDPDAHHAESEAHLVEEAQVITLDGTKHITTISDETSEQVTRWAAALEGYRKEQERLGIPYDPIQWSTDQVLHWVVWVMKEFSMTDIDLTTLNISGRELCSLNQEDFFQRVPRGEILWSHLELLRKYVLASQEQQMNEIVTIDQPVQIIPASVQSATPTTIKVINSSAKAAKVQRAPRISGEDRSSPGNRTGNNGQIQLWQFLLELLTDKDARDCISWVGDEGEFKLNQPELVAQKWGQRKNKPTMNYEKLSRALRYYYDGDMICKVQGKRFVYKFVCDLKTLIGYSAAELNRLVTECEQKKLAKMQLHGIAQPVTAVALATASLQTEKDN
How it was run: as §1

ERG = biological target: T4, ERG (Homo sapiens, UniProt P11308 1-479)
T4 sequence: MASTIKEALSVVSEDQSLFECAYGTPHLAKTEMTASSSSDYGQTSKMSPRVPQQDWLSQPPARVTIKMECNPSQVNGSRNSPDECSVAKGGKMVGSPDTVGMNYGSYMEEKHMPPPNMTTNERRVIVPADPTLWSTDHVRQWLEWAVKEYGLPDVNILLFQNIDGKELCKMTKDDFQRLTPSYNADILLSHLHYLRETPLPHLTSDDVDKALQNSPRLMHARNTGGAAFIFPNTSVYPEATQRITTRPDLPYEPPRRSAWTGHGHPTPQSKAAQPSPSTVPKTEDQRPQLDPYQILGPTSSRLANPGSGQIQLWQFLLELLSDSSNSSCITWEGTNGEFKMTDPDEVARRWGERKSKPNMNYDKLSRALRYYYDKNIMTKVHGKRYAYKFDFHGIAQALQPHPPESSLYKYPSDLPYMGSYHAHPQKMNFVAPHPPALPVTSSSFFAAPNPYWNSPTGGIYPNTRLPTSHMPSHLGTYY
How it was run: as §1

ELF1 = ELF1 (Homo sapiens, UniProt P32519 1-619)
Chain of ELF1 (P32519 whole entry): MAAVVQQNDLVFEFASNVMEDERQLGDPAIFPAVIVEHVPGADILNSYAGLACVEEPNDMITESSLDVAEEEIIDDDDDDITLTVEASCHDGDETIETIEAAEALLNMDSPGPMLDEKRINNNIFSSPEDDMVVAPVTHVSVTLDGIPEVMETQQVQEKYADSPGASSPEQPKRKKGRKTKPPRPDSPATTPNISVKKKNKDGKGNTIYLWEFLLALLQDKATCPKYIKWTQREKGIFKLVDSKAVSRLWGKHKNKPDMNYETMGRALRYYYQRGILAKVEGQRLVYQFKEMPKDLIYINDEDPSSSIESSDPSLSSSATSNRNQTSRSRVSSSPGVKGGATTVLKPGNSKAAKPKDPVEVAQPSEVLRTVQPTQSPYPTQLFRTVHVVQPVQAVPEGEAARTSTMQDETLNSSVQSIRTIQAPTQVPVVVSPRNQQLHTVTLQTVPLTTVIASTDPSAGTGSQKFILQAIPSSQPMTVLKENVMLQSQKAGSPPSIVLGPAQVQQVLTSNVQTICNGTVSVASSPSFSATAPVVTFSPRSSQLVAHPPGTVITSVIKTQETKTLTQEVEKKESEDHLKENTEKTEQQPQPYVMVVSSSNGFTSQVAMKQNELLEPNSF
How it was run: as §1

EHF = biological target: T5, EHF (Homo sapiens, UniProt Q9NZC4 1-300)
T5 sequence: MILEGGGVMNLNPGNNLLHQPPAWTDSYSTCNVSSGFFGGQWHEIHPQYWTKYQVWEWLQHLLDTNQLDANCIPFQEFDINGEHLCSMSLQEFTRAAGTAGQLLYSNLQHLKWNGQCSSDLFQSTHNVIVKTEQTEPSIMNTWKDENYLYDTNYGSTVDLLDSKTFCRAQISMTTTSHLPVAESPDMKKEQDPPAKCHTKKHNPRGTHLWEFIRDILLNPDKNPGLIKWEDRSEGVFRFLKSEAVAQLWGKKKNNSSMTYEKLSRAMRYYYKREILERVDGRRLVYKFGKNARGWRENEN
How it was run: as §1

SPI1 = SPI1 (Homo sapiens, UniProt P17947 1-270)
How it was run: as §1

SPIB = SPIB (Homo sapiens, UniProt Q01892 1-262)
Chain of SPIB (Q01892 whole entry): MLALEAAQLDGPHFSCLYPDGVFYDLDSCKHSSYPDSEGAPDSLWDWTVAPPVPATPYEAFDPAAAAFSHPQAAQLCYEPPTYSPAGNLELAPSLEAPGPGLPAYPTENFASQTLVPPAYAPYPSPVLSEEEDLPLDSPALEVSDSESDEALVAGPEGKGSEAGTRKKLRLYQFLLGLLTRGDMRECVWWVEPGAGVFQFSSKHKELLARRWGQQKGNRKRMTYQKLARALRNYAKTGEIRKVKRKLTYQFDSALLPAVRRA
How it was run: as §1

ELK3 = biological target: T6, ELK3 (Homo sapiens, UniProt P41970 1-407)
T6 sequence: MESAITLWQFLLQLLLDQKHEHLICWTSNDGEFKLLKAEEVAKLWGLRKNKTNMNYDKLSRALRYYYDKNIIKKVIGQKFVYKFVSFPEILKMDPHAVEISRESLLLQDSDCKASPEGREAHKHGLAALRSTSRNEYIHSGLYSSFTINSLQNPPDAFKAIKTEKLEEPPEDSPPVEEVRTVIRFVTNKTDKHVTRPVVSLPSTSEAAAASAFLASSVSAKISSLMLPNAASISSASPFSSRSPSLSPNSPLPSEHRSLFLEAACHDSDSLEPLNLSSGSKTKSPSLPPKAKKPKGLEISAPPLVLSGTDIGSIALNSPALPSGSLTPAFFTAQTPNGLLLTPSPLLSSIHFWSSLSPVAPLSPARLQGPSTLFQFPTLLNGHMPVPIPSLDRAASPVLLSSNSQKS
How it was run: as §1

FEV = biological target: T7, FEV (Homo sapiens, UniProt Q99581 1-238)
T7 sequence: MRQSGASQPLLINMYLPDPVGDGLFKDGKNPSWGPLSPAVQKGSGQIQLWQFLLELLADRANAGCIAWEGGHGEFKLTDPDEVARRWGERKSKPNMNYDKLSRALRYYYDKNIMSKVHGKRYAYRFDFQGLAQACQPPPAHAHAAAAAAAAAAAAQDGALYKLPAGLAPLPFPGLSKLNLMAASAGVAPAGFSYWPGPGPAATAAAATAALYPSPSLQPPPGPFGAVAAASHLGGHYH
How it was run: as §1

In the case of TGGCCA, the binding signal (FLI1) is reported as 1.1 fold enrichment (6-mer frequency, TF over GST control), the binding signal (ELK1) is reported as 1.09 fold enrichment (6-mer frequency, TF over GST control) and the binding signal (GABPA) is reported as 1.16 fold enrichment (6-mer frequency, TF over GST control). For the same sequence, the binding signal (ERG) was 1.05 fold enrichment (6-mer frequency, TF over GST control), the binding signal (ELF1) was 1.14 fold enrichment (6-mer frequency, TF over GST control) and the binding signal (EHF) was 1.05 fold enrichment (6-mer frequency, TF over GST control). For the same sequence, the binding signal (SPI1) was 1.05 fold enrichment (6-mer frequency, TF over GST control), the binding signal (SPIB) was 1.13 fold enrichment (6-mer frequency, TF over GST control) and the binding signal (ELK3) was 1.1 fold enrichment (6-mer frequency, TF over GST control). The binding signal (FEV) was 1.13 fold enrichment (6-mer frequency, TF over GST control).
